Results reported in PubChem BioAssay (NCATS).
Inconclusive results are not listed. Activity calls are given as the source filed them. Unless noted, the call rests on the fitted dose curve; in most records, active means well fitted curve in the direction sought with a large enough effect; inconclusive means small, poorly fitted or top-dose-only effect, or another doubt; inactive means no such curve, though single readings can be large; an effect the other way counts as inactive or inconclusive.

How the values were obtained:
Furin (Homo sapiens) = Furin (Homo sapiens) (UniProt P09958); assay: Furin counterscreen qHTS for Zika virus inhibitors (AID 1347149); further: nearly all actives have a fitted effect of over 70% in size; further: potency means the concentration at half of the fitted maximal effect;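 on activity change, negative = inhibition: purified recombinant full-length human furin enzyme at 5 nM; fluorescence gain from furin cutting a BOC-RVRR-AMC peptide substrate over 15 min; top concentration of the series differs between compounds; plate controls were no-inhibitor control for no effect and no-enzyme control for full effect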
Summary of the method: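 Counterscreen measures cleavage of 2 microM BOC-RVRR-AMC, below its ~15 microM Km, by 5 nM full-length human furin at pH 7.0 after a 15-min compound preincubation. Inhibition derives from the 15-min fluorescence increase at 37C.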

[1] = tested on: Zika virus NS2B-NS3 protease (unlinked complex); assay: Confirmatory screen GU AMC qHTS for Zika virus inhibitors (AID 1347153);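 further: percent inhibition with 0% = no inhibitor control and 100% = no enzyme control; nearly all actives have a fitted effect of over 70% in size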
Summary of the method: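 Noncovalent NS2B hydrophilic domain/NS3 protease complex (25 nM) in 10 mM Tris-HCl pH 8.0, 0.01% Tween 20 was preincubated 15 min at room temperature with compounds. Then 10 µM AMC substrate (Km 18.3 µM) was added; fluorescence was read over 15 min and fitted to a 4-parameter Hill equation.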

[2] = Confirmatory screen NINDS Rhodamine qHTS for Zika virus inhibitors (AID 1347161); further: nearly all actives have a fitted effect of over 60% in size; further: potency means the concentration at half of the fitted maximal effect;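 on activity change, negative = inhibition: purified Zika NS2B-NS3 protease with linked NS2B cofactor domain and Rhodamine110 peptide substrate; plate controls were no-inhibitor control for no effect and no-enzyme control for full effect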
Summary of the method: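 Single-chain NS2B-NS3 protease, 25 nM, pH 8.0; compounds preincubated 15 min. Activity: Rhodamine110 release from 1.5 microM substrate over 15 min, room temperature, data fitted to 4-parameter Hill.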

[3] = Vero cells viability qHTS for Zika virus inhibitors (AID 1347167); further: on the % scale 0 is the no-effect control and ±100 the full control effect
Summary of the method: (§1)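 qHTS titration; 24-48 h compound exposure, 37 degrees C/5% CO2; DMEM, 4% FBS; CellTiter Glo ATP luminescence.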

[4] = HepG2 cells viability qHTS for Zika virus inhibitors (AID 1347168); further: on the % scale 0 is the no-effect control and ±100 the full control effect
Summary of the method: as §1

[5] = Tertiary RLuc qRT-PCR qHTS assay for Zika virus inhibitors (AID 1347169); further: top concentration of the series differs between compounds; on the % scale 0 is the no-effect control and ±100 the full control effect; nearly all actives have a fitted effect of over 55% in size
Summary of the method: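 Vero, 1,000 cells/well, o/n 37 C; cpd pinned in DMSO; ZIKV-RLuc Cambodian, MOI 1-2, 48-72 h 37 C; live-cell RLuc substrate, lum read at 1-1.5 h.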

[6] = tested on: Zika virus NS2B-NS3 protease (linked construct); assay: Confirmatory screen NINDS AMC qHTS for Zika virus inhibitors (AID 1347152); further: nearly all actives have a fitted effect of over 70% in size; further: potency means the concentration at half of the fitted maximal effect;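 on activity change, negative = inhibition: AMC fluorescence gain from cleaved Bz-Nle-KRR-AMC substrate over 15 min; top concentration of the series differs between compounds; 0% = no-inhibitor control and -100% = no-enzyme control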
Summary of the method: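 Enzyme (1 nM, linked construct) was preincubated with compound for 15 minutes at room temperature in 10 mM Tris-HCl pH 8.0 with 0.01% Tween 20. Bz-Nle-Lys-Arg-Arg-AMC was then added to 10 microM, and AMC fluorescence was recorded immediately and after 15 minutes.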

[7] = biological target: Glucocorticoid receptor (Homo sapiens) (UniProt P04150); assay: GR-GFP Redistribution (AID 450;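 active means compounds whose dose series gives a full or clear partial fitted curve of increased nuclear translocation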; further: potency means the concentration at half of the fitted maximal effect); conditions: U2OS GR-GFP nuclear translocation, laser cytometry, 2 h
[8] = biological target: Glucocorticoid receptor (Homo sapiens) (UniProt P04150); assay: GR-EFC Redistribution (AID 451; calls by dose curve; further: potency means the concentration at half of the fitted maximal effect); conditions: CHO-K1 GR-EFC translocation, beta-gal luminescence, 2 h
Summary of the method: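 CHO-K1 cells expressing nuclear EA and GR-ED fragments of b-gal; compounds titrated up to 46 uM final, 2 h at 37 C. GR nuclear translocation read as complemented b-gal luminescence after 1 h RT detection.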

[9] = biological target: Mitogen-activated protein kinase 10 (Mus musculus) (UniProt Q61831); assay: JNK3 AlphaScreen Assay (AID 530; active means well fitted curve in either direction with a large enough effect, not every such curve was filed as active;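 further: kinase came from lysate of stimulated human HepG2 cells; signal reports phosphorylation of biotinylated GST-cJun 1-79 at Ser73 with 10 µM ATP; on the % scale 0 is the no-effect control and ±100 the full control effect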)
Summary of the method: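 Activity was read by AlphaScreen after JNK3-containing HepG2 lysate (cytokine pre-activated) phosphorylated biotinylated GST-cJun with 10 uM ATP at room temperature. Phospho-Ser73 cJun antibody with Protein-A acceptor beads provided detection.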

[10] = biological target: Cytochrome P450 3A4 (Homo sapiens) (UniProt P08684); assay: qHTS Assay for Activators of Cytochrome P450 3A4 (AID 885); further: nearly all actives have a fitted effect of over 65% in size
Summary of the method: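 CYP3A4 activity: Luciferin-PPXE O-dealkylation, 25uM substrate, 200mM KPO4, RT throughout. Read-out is luciferase luminescence; higher values reflect activation.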

[11] = biological target: DNA dC->dU-editing enzyme APOBEC-3G (Homo sapiens) (UniProt Q9HC16); assay: qHTS for inhibitors of Vif-A3G interactions: Validation (AID 588379); further: 0% is about no effect
Summary of the method: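 Yellow fluorescence (Ex 488, Em 500-530) of Vif-coexpressing HeLa A3G-eYFP cells, scanned by Acumen cytometer, reports blocked A3G degradation. Cells plated at 700/well overnight at 37 deg C before compound addition, then a further overnight compound incubation at 37 deg C.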

[12] = tested on: Zika virus NS2B-NS3 protease; assay: Primary screen GU AMC qHTS for Zika virus inhibitors (AID 1347154); further: nearly all actives have a fitted effect of over 70% in size; further: potency means the concentration at half of the fitted maximal effect
Summary of the method: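 Unlinked Zika NS2B hydrophilic domain–NS3 protease complex at 25 nM in 10 mM Tris-HCl pH 8.0, 0.01% Tween 20, with an AMC peptide substrate. Fluorescence change (340/450 nm) over 15 min at room temperature, normalized to controls, fitted to 4-parameter Hill.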

[13] = biological target: Rap guanine nucleotide exchange factor 3 (Homo sapiens) (UniProt O95398); assay: Confirmatory qHTS for antagonist of cAMP-regulated guanine nucleotide exchange factor 3 (EPAC1) (AID 1645880);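 further: plate controls were DMSO only for no effect and full effect of the ATA control for full effect; nearly all actives have a fitted effect of over 55% in size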
Summary of the method: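 Released BODIPY-GDP fluoresces less than Rap1-bound BODIPY-GDP; the signal is followed at 480/540 nm at 5-min intervals over 30 min, after 5 min at room temperature. Reactions contain 100 nM EPAC1, 250 nM RAP1B-BODIPY-GDP and 50 uM GDP; results are normalized to ATA and DMSO.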

[14] = biological target: Rap guanine nucleotide exchange factor 3 (Homo sapiens) (UniProt O95398); assay: Confirmatory qHTS for agonist of cAMP-regulated guanine nucleotide exchange factor 3 (EPAC1) (AID 1645881);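 further: EPAC1 catalysed release of BODIPY-GDP from Rap1B seen as fluorescence loss; 100% = effect of cAMP agonist control; nearly all actives have a fitted effect of over 75% in size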
[15] = biological target: Rap guanine nucleotide exchange factor 4 (Homo sapiens) (UniProt Q8WZA2); assay: Confirmatory qHTS for antagonist of cAMP-regulated guanine nucleotide exchange factor 4 (EPAC2) (AID 1645885); further: on the % scale 0 is the no-effect control and ±100 the full control effect; nearly all actives have a fitted effect of over 25% in size
[16] = Confirmation and Secondary Assay for Modulators of Hemoglobin Beta Chain Splicing at IVS2 654 locus (AID 910);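 further: HeLa cells stably carrying EGFP split by mutant beta-globin IVS2-654 intron; % of control where 0% means no effect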
Summary of the method: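 HeLa cells stably expressing EGFP interrupted by β-globin IVS2-654 intron, seeded overnight in Opti-MEM/2% FCS, then treated 2 days at 37 °C. Restored splicing read as total peak GFP intensity per well by laser scanning cytometry (488 nm excitation, 500–520 nm emission); 500 nM antisense PNA as control.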

[17] = Confirmation and Secondary Assay for Modulators of Hemoglobin Beta Chain Splicing at IVS2 705 locus (AID 930);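 further: HeLa cells stably expressing the EGFP-705 splicing reporter; GFP fluorescence per well restored by corrected splicing of the IVS2-705 intron in EGFP; % of control where 0% means no effect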
Summary of the method: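 HeLa cells stably carrying EGFP interrupted by mutant beta-globin intron 2 (IVS2-705) treated 2 days at 37C with compound; 500 nM antisense PNA as control. Correct splicing read as total peak GFP intensity per well by laser-scanning cytometry.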

[18] = qHTS Assay for Lipid Storage Modulators (AID 1519; calls by dose curve; on activity change, negative = inhibition: on the % scale 0 is the no-effect control and ±100 the full control effect); conditions: Drosophila S3 cells, BODIPY lipid droplet/cell ratio, laser cytometry, cells loaded with oleic acid
Summary of the method: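 Cells seeded at 5,000 per well were treated with compounds over a concentration series and loaded with oleic acid (400 uM, as added). Lipid droplet fluorescence (488 nm excitation, 500-530 nm channel) was read by laser-scanning cytometry and normalized to 20 uM Triacsin C.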

[19] = Confirmatory screen GU Rhodamine qHTS for Zika virus inhibitors qHTS (AID 1347157); further: nearly all actives have a fitted effect of over 70% in size; further: potency means the concentration at half of the fitted maximal effect;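 on activity change, negative = inhibition: plate controls were no-inhibitor wells for no effect and no-enzyme wells for full effect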
Summary of the method: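 Buffer 10 mM Tris-HCl pH 8.0, 0.01% Tween 20. Unlinked protease 25 nM; compound preincubation 15 min, RT, protected from light. Substrate Rhod110, 1.5 microM; ~15% conversion in 15 min.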

[20] = ZIKV-mCherry secondary qHTS for Zika virus inhibitors (AID 1347158); further: top concentration of the series differs between compounds
Summary of the method: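 Percent infection is the share of Hoechst-identified Vero nuclei with mCherry signal above 450 RFU (3 SD over negative controls). Cells were infected with recombinant ZIKV-mCherry at MOI 1 after compound addition and imaged 48–72 h later.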

[21] = tested on: Zika virus NS2B-NS3 protease (linked); assay: 384 well plate NINDS AMC confirmatory qHTS for Zika virus inhibitors (AID 1347163); further: nearly all actives have a fitted effect of over 50% in size; further: potency means the concentration at half of the fitted maximal effect
Summary of the method: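 Fluorescence at 355/460 nm was read after 25 minutes of cleavage of 30 microM Ac-VKTGKR-AMC at room temperature, in the dark. Before substrate addition, compounds (up to 1 mM final) sat ~15 minutes with 5, 30 or 60 nM linked protease. Signals were normalized to no-enzyme and no-inhibitor wells.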

[22] = tested on: Zika virus NS2B-NS3 protease (linked construct); assay: 384 well plate NINDS Rhodamine confirmatory qHTS for Zika virus inhibitors (AID 1347164);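 further: fluorescence from protease cleavage of Ac-LKRR-rhodamine 110 substrate; potency means the concentration at half of the fitted maximal effect; nearly all actives have a fitted effect of over 65% in size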
Summary of the method: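 Enzyme (final 5/30/60 nM) + cpd (DMSO), ~15 min; add Ac-LKRR-Rd 10 microM final; 25 min RT, dark; FI ex 485/em 538; normalized to no-enzyme, no-inhibitor ctrls; aprotinin intraplate ctrl.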

Sequence of Furin (Homo sapiens) (P09958 whole entry, looked up): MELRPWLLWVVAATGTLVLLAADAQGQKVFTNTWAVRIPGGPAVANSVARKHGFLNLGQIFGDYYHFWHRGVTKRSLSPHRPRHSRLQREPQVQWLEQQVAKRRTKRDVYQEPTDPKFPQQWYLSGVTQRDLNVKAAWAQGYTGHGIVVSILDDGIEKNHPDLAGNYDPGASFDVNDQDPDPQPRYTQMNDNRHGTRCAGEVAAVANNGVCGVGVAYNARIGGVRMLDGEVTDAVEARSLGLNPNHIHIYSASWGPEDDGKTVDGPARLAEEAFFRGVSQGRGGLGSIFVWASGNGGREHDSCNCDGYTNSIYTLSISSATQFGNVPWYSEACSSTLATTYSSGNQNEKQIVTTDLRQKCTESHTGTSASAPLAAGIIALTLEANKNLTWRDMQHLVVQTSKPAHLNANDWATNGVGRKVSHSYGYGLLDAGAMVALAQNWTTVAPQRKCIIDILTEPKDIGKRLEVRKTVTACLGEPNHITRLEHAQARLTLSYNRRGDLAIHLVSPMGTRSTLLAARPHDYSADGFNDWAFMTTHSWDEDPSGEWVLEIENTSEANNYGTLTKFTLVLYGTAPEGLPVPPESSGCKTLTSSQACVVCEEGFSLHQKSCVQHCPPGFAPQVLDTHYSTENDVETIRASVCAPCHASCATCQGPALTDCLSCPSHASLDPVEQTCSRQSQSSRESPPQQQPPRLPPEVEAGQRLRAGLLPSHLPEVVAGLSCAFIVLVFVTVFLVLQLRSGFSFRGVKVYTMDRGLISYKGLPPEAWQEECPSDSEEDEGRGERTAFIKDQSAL
Sequence of Glucocorticoid receptor (Homo sapiens) (P04150 whole entry, looked up, the tested form may be a part): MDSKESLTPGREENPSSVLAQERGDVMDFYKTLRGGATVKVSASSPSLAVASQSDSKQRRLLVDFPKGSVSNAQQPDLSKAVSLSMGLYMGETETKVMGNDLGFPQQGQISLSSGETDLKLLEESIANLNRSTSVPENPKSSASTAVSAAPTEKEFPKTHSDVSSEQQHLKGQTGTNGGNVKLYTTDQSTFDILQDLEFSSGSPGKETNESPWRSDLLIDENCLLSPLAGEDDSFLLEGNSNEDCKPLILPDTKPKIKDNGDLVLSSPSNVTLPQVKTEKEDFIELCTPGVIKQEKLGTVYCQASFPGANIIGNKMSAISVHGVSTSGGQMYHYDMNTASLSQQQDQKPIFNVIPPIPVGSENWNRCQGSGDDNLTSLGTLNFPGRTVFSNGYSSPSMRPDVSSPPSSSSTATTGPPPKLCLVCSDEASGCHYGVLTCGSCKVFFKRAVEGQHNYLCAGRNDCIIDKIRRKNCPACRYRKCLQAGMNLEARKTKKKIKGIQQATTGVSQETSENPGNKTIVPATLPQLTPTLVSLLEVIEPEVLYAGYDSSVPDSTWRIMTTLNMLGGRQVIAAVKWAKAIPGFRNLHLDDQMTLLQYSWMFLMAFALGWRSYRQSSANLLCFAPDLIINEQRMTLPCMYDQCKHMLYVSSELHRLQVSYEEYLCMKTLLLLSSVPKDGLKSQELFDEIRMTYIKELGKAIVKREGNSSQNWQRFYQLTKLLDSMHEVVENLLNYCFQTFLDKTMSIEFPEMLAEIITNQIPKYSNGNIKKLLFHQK
Sequence of Rap guanine nucleotide exchange factor 3 (Homo sapiens) (O95398 whole entry, looked up): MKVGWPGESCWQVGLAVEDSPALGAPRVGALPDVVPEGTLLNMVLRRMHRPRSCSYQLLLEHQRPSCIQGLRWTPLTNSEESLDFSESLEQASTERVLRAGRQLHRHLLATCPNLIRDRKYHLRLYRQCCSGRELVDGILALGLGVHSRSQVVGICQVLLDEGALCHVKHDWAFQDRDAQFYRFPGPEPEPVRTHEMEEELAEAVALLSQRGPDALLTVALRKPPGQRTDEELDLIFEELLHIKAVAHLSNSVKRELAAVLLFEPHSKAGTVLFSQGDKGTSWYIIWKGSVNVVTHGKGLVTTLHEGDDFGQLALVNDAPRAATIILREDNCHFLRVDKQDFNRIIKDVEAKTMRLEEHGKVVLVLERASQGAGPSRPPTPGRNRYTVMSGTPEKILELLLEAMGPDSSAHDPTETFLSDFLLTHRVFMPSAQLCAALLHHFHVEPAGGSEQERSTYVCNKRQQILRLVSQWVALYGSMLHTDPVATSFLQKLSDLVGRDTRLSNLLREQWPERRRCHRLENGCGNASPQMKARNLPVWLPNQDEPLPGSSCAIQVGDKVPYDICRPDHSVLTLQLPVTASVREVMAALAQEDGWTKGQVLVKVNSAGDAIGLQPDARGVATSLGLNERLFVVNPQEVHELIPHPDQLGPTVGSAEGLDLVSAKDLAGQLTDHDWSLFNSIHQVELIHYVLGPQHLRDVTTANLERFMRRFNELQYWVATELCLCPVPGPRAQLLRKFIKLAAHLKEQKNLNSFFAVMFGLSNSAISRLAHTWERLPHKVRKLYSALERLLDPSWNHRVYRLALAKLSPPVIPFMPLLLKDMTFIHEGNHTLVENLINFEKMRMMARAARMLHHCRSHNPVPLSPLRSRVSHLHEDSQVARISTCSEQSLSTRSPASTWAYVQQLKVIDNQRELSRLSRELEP
Sequence of Cytochrome P450 3A4 (Homo sapiens) (P08684 whole entry, looked up): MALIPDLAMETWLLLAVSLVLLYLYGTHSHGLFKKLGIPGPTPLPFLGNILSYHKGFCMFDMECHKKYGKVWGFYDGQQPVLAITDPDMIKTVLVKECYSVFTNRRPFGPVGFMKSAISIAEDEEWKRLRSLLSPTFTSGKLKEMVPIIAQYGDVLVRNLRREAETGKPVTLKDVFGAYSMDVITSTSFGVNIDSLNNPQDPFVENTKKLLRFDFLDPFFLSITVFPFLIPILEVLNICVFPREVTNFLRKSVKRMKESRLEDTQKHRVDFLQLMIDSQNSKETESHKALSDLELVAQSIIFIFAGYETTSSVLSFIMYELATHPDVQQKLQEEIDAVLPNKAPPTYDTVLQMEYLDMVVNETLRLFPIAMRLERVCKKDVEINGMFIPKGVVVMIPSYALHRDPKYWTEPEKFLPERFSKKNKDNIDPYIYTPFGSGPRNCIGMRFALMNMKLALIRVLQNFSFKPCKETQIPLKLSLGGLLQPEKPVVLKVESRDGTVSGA
Sequence of DNA dC->dU-editing enzyme APOBEC-3G (Homo sapiens) (Q9HC16 whole entry, looked up): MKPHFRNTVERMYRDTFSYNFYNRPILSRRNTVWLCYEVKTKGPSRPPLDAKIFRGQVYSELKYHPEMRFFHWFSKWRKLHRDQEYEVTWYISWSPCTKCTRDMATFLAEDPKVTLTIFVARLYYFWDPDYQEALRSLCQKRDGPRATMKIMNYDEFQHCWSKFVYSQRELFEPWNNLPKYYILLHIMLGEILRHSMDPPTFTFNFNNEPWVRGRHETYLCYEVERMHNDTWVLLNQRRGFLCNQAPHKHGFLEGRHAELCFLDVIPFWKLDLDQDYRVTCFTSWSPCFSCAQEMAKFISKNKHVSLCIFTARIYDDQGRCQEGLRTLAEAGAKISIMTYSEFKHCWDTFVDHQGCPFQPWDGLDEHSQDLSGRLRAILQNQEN
Sequence of Rap guanine nucleotide exchange factor 4 (Homo sapiens) (Q8WZA2 whole entry, looked up): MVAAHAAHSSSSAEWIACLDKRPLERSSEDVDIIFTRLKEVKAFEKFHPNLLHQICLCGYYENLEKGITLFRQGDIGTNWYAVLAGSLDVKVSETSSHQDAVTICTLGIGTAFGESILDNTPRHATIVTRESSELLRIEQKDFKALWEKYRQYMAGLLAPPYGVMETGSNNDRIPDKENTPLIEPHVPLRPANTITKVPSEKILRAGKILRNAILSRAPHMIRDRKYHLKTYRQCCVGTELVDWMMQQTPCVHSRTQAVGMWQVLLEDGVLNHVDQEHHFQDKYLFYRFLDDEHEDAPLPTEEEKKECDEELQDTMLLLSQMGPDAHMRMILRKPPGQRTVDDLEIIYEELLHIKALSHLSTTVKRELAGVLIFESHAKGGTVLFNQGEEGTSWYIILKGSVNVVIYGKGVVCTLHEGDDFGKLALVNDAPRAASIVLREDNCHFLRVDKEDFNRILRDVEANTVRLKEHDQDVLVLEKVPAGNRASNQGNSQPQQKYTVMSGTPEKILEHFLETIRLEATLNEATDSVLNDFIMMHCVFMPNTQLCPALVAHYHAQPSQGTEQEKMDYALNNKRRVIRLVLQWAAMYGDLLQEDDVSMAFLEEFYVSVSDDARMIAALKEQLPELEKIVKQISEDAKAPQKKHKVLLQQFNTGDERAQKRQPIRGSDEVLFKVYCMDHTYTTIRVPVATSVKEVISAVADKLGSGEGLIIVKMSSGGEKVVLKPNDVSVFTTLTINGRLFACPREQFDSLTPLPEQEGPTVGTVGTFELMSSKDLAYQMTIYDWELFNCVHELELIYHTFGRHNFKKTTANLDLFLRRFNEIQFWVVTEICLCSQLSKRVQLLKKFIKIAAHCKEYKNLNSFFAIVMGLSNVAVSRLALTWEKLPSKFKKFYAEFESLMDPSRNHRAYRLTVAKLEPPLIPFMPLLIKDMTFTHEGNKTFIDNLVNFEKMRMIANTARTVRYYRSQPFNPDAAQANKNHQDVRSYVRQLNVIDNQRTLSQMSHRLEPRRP

COc1ccc(-c2nc3cc(F)ccc3s2)cc1OC
inactive: activity, negative = inhibition [1] -4.14% [at 5.51 µM] | activity change, negative = inhibition [2] -16.8% [at 12.7 µM] | activity change, negative = cytotoxicity [3] -2.06% [at 4.93 µM] | activity change, negative = cytotoxicity [4] 0.919% [at 4.93 µM] | Potency [5]
active: Potency (Furin (Homo sapiens)) 3.43 µM

Cc1ncccc1OCC1CN(Cc2cccc(C(F)(F)F)c2)C(=O)c2c(ccnc2-c2ccc(OCC(=O)O)cc2)O1 (stereo unspecified)
inactive: Potency (Furin (Homo sapiens)) | Potency [6] | Potency [1] | Potency [5]

COc1ccc(-c2nc(C(=O)N3CCN(C)CC3)sc2-c2ccc(OC)cc2)cc1
inactive: Potency [7] > 46 µM | Potency [8] > 46 µM | Potency [9] | Potency [10] | Potency [11] | Potency [3] | Potency [4] | Potency [13] | outcome [14] | Potency [15]
active: Potency (Furin (Homo sapiens)) 13.5 µM | Potency [6] 24.1 µM | Potency [12] 26.7 µM

O=C(O[C@@H]1Cc2c(O)cc(O)cc2OC1c1ccc(O)c(O)c1)c1cc(O)c(O)c(O)c1 (stereo partly specified)
active: Potency [19] 35.5 µM | Potency [2] 14.1 µM | Potency [21] 25.1 µM | Potency [22] 0.708 µM
-10%: max response ([18]; measured here: cell count channel max response)
inactive: Potency [10] | outcome [16] | outcome [17] | activity change, negative = inhibition ([18]; at 57.5 µM (top of the series)) 6.43% | Potency (Furin (Homo sapiens)) | Potency [20] | Potency [5]
-4.33%: max response ([18]; measured here: lipid channel max response)

CS(=O)(=O)c1ccc(Nc2ccc3c(c2)OCO3)c([N+](=O)[O-])c1
inactive: Potency (Furin (Homo sapiens)) | Potency [6] | Potency [1] | Potency [5]

CCOC(=O)c1ccc(NC(=O)c2ccc3c(c2)CCN3S(=O)(=O)c2ccc(Cl)cc2)cc1
inactive: Potency (Furin (Homo sapiens)) | Potency [19]

Nc1cc(N)c(N=Nc2ccc(S(=O)(=O)Nc3nccs3)cc2)cc1N=Nc1ccc(S(=O)(=O)Nc2nccs2)cc1
inactive: Potency [5]
active: Potency (Furin (Homo sapiens)) 39.8 µM | Potency [6] 12.6 µM | Potency [2] 3.55 µM | Potency [21] 63.1 µM

O=C(O)c1cccc(-c2ccc(OC(F)(F)F)cc2)c1
inactive: Potency (Furin (Homo sapiens)) | Potency [6] | Potency [20] | Potency [21] | Potency [5]

O=C(O)c1ccc(-c2ccc(OC(F)(F)F)cc2)cc1
inactive: Potency (Furin (Homo sapiens)) | Potency [6] | Potency [1] | Potency [5]

O=C(COC(=O)c1cccc(NC(=O)c2ccc(Br)cc2)c1)c1ccc(Br)cc1
inactive: Potency (Furin (Homo sapiens)) | Potency [19]

N#CC(C#N)=C(N)/C(C#N)=C/c1cc(O)c(O)c(O)c1
inactive: Potency (Furin (Homo sapiens)) | Potency [12] | Potency [20] | Potency [5]
active: Potency [19] 44.7 µM | Potency [21] 112 µM

Cc1ccc(C(=O)Nc2ccc(C(=O)OCc3cc(=O)n4nc(C5CC5)sc4n3)cc2)cc1
inactive: Potency (Furin (Homo sapiens)) | Potency [19]
